A selection: hits, their analogues and other compounds. The true share with any hit is near 2.9%.
D3 ag: D3 dopamine receptor (human) agonism. max activation, %. D3R DiscoveRx beta-arrestin cells, luminescence, 90 min. P35462. 410,000 compounds, 0.58% hits; in the data active = max activation above about 30%
Target sequence (P35462 whole entry, looked up): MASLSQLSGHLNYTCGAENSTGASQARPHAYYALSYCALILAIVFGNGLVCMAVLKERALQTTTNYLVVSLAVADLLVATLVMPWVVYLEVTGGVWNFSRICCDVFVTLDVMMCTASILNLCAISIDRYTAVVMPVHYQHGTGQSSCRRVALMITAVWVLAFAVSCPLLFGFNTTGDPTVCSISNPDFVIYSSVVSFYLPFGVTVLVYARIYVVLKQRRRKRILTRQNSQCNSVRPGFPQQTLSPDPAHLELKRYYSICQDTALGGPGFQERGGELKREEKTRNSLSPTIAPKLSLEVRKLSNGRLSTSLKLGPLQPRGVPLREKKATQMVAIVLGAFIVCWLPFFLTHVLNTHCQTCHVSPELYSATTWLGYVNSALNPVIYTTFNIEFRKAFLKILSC
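Cells at 1500/well, incubated overnight, then treated with pinned compounds (dopamine as control) for 90 min at 37 degrees C. DiscoveRx reagent added for 30 - 60 minutes at room temperature; luminescence read.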
a7 integrin act: activates integrin-mediated alleviation for muscular dystrophy; Potency, µM (titrated, usually from 38.3 µM), actives largely listed as activators; 350,000 compounds, 0.064% hits; alpha7betagal myoblasts, beta-gal FDG fluorescence, 48 h; AID 624291; active = well fitted activation curve with a large enough effect; inconclusive = small, poorly fitted or top-dose-only effect; inactive = no such curve, though single readings can be large or run the other way; note: nearly all actives have a fitted effect of over 60% in size
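alpha7betagal+/- myoblasts (passage 13, 250/well) treated 48 h at 37C with compounds at 1:260 dilution of DMSO stock. Lysed, then beta-galactosidase activity read as FDG fluorescence (ex 480/em 540) after 30 min, with pre-read for autofluorescence.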
DRD3 antagonist: antagonists of human D3 dopamine receptor. P35462. D3R cells, DiscoveRx beta-arrestin luminescence, antagonist mode; hits give low values. max response, negative = inhibition, %. 360,000 compounds, 2.5% hits; in the data active = max response below about -50%; inconclusive = no clear call, values can overlap the other calls
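Cells expressing the human receptor were seeded at 1500 cells/well, incubated overnight at 37 degrees C in 5% CO2, then exposed to library compounds with dopamine controls for 90 minutes at 37 degrees C before luminescent detection.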
Numbers stand for hits; - = inactive; ? = inconclusive; . = no result shown; ! = not confirmed by another sample; [ ] = dose if it differs, or a comment.

SMILES	D3 ag	a7 integrin act	DRD3 antagonist
c1ccc(OCCCn2nnc(-c3ccc(N4CCOCC4)cc3)n2)cc1	-	-	-
COc1cc(/C=C/C(=O)N2CCN(CC(=O)N3CCCC3)CC2)cc(OC)c1OC	-	.	.
Cn1c(SCCN2CCCCC2)nnc1-c1ccccc1Br	-	-	-63.3
CCOC(=O)c1c(-c2cccs2)csc1NC(=O)CCCC(=O)O	44	-	-
CCOC(=O)C1(CC2CC2)CCN(Cc2cc(Cl)c(O)c(OC)c2)CC1	-	-	-
Cc1cc(-c2ccc(C)c(S(=O)(=O)Nc3cccc(C)n3)c2)on1	-	.	.
O=C(CN(C(=O)c1csnn1)c1cccc(F)c1)NC1CCCC1	-	-	-
O=C(CSc1ccc2c(c1)OCCO2)Nc1ccc(Br)cc1	-	-	-63
COc1ccc(N2CC(C(=O)N/N=C/c3cc([N+](=O)[O-])ccc3O)CC2=O)cc1 (stereo unspecified)	-	-	-52
Cc1ccccc1CN1CCN(S(=O)(=O)c2ccc(F)cc2)CC1	-	-	-77.8
CN(C)C(CNC(=O)c1ccc(Cl)c(S(=O)(=O)N2CCCCCC2)c1)c1ccccc1 (stereo unspecified)	-	-	-81
CCOCCCn1c(SCC(=O)Nc2cc(C)ccc2C)nc2c(oc3ccccc32)c1=O	-	.	.
CCOC(=O)c1c(C)cc(O)cc1O	38	-	-
Cc1cc(C)n(CC(=O)N/N=C/c2cc(Br)cc([N+](=O)[O-])c2O)n1	-	-	-66.4
COc1ccccc1P(=O)(Cc1ccccc1)c1ccccc1 (stereo unspecified)	-	-	-
COc1ccc(C(CNC(=O)c2cccc(S(=O)(=O)N3CCCCC3)c2)N2CCCC2)cc1 (stereo unspecified)	-	-	-51.3
COc1ccc(S(=O)Cc2ccc(C(=O)N3CCN(c4cccc(C)c4C)CC3)o2)cc1 (stereo unspecified)	45.0!	-	-
CCOC(=O)c1c(NC(=O)COC(=O)Cn2cnc3ccccc32)sc2c1CCC(C)C2 (stereo unspecified)	-	-	-
COC(=O)C1SCC2C(=O)N(Cc3cccc(C)c3)CC(=O)N21 (stereo unspecified)	-	-	-
Cc1cn2c(=O)cc(COc3ccccc3NC(=O)c3ccc(C(C)(C)C)cc3)nc2s1	-	.	.
Cc1cn2c(=O)cc(COc3ccc(NC(=O)c4ccc(C(C)(C)C)cc4)cc3)nc2s1	51.0	.	.
CCCNc1nc2nc3ccccn3c(=O)c2cc1C(=O)NCCN1CCOCC1	-	-	-
Cc1ccc(OCCN2CCCCCC2)c(C)c1	-	-	?
CCC(C)c1ccccc1NC(=O)C(C)Sc1n[nH]c(N)n1 (stereo unspecified)	-	-	-
CC[C@H](CO)Oc1cc(NCc2ccc(Cl)c(Cl)c2)c2ncn(C(C)C)c2c1	-	-	?
SMILES	D3 ag	a7 integrin act	DRD3 antagonist
CCc1cc(=O)oc2c3c(cc(OCC(=O)NCCC(=O)O)c12)OC(C)(C)CC3	-	-	-
Cc1nc(NCCCN2CCOCC2)c2cnn(-c3ccccc3)c2n1	-	-	-51
COc1ccccc1NC(=O)c1cc2ccc(O)cc2o/c1=N\O	-	-	-74.8
CCCCn1c(N)c(N(CCC(C)C)C(=O)CSc2nnc(C)s2)c(=O)[nH]c1=O	-	-	-
c1ccc(-c2[nH]ncc2CN2CCc3ccccc3C2)cc1	-	-	?
O=C(COc1ccccc1)NCC(=O)N/N=C/c1ccc(Cl)cc1	-	?	-
O=C(Nc1ccc2nc3n(c(=O)c2c1)CCCCC3)c1cc([N+](=O)[O-])ccc1F	-	-	-
O=c1[nH]c2ccccc2cc1-c1noc(-c2cccnc2)n1	48	-	-
Cc1ccccc1NC(=O)c1ccc(NS(=O)(=O)c2cc(C(C)(C)C)cc(C)c2C)cc1	-	-	-57.0
COc1ccccc1N1CCN(C2CC(=O)N(c3ccc(Cl)cc3)C2=O)CC1 (stereo unspecified)	-	-	-
CCN(Cc1cnn(C)c1)Cc1nc(Cc2ccccc2Cl)no1	42.2	-	-
Cc1ccc(S(=O)(=O)N(C)C)cc1NC(=O)COC(=O)CCC(=O)c1cccs1	-	-	-
Cc1cc(Cl)c2oc(C(=O)N(C)Cc3nccn3C)c(C)c2c1	-	-	-67.3
O=C(CSc1nnc(-c2cccs2)n1-c1ccccc1)N1CCCc2ccccc21	-	-	-
Cc1cc([N+](=O)[O-])nn1CC(=O)N/N=C/c1ccccc1O	-	-	-
Cc1ccc(NC(=O)Nc2ncnc3nc[nH]c23)cc1	-	-	-
C=CCn1c(O)c(N=NC(=O)CNC(=O)c2ccncc2)c2ccccc21	-	-	-
CCC(c1nnnn1-c1ccc2c(c1)OCCO2)N1CCN(CC)CC1 (stereo unspecified)	-	.	-
C=CCOc1ccc(C(=O)O)cc1Cl	-	-	-
COCc1cc(C)nc(SCC[N+](C)(C)CC(=O)c2ccccc2)c1C#N	-	-	-55
NC1=NC2(CCN(Cc3ccccc3)CC2)n2c(nc3ccccc32)N1	-	-[7.66 µM]	-75
COc1ccccc1CNCC(O)(c1ccc(Cl)cc1)c1ccc(Cl)cc1	-	-	-83
COc1cccc(/C=C2/C(=O)NN(c3ccc(F)cc3)C2=O)c1	-	-	-
O=C(Nc1nnc(SCc2ccc(F)cc2)s1)c1ccc2c(c1)C(=O)N(c1ccccc1Cl)C2=O	53	-	-
O=C(CN1CCN(c2ccccn2)CC1)N1CC(O)CO1 (stereo unspecified)	-	-	-
SMILES	D3 ag	a7 integrin act	DRD3 antagonist
COc1ccc(C(=O)NCc2ccc(Cl)c(Cl)c2)cc1OC	-	-	-
CCCc1c(C)nc(N2CCN(c3ccc(F)cc3)CC2)[nH]c1=O	-	-	-
CCCCOC(=O)C(C)c1c(C)[nH]c(=S)[nH]c1=O (stereo unspecified)	-	-	-
CCNC(=S)NNC(=O)c1cccn(Cc2ccc(Cl)cc2Cl)c1=O	-	-	-59
Cc1ccc(NC(=S)NNC(=O)c2c(Cl)c(C)nn2C)cc1	-	-	-
c1ccc(SCCOCCN2CCc3ccccc3C2)cc1	-	-	-78
COc1cc(Cn2c(=O)oc3ccc(C)cc32)ccc1OCCC(C)C	-	.	.
COc1ccccc1CN1CCN(S(=O)(=O)c2ccccc2)CC1	-	-	-67.5
CNc1nc2c(c(=O)n(C)c(=O)n2C)n1CC(O)COc1ccc(OC)cc1 (stereo unspecified)	-	.	.
Cc1cccc(N2CCN(C(=O)COc3noc4nc(C)cc(C)c34)CC2C)c1 (stereo unspecified)	34	-	-
O=C1NC2C3CC(c4ccccc43)C12 (stereo unspecified)	-	-	-
Cc1cc(C(=O)COC(=O)CNC(=O)c2ccccc2)c(C)n1CC1CCCO1 (stereo unspecified)	-	-	-
CC(OC(=O)c1cc(=O)c2ccccc2o1)C(=O)c1ccccc1 (stereo unspecified)	-	?	-
CN(CCc1ccccn1)C(=O)CCC1CCCN(C(=O)NC2CCCCC2)C1 (stereo unspecified)	-	-	-
COc1ccc2nc(-c3ccccc3)[nH]c(=O)c2c1	-	-	-
COCCNC(=O)C1(C)CCCN(CCS(=O)(=O)c2ccc(C)cc2)C1 (stereo unspecified)	-	.	-
COc1ccc(-c2cnc3c(NC(C)=O)cc(-c4ccc(S(C)(=O)=O)cc4)cn23)cc1OC	-	.	-
CC(=O)NCCOc1ccc(C(=O)O)cc1	-	-	-54.8
COc1cc(/C=C/C(=O)OCC(=O)NC2CC2)cc(S(=O)(=O)N2CCc3ccccc32)c1OC	-	-	-
COc1ccc(-c2nnc(OCc3ccccc3)c3ccccc23)cc1	-	-	-

Bioassay records as filed in PubChem BioAssay.
